# About 2,800 (0.76%) of roughly 370,000 compounds were called active. No stated cut-off is given here; in the data, active means inhibition above about 21%; inactive means the rest. The entries come from a sample that favours actives as a whole.
# Target: E3 ubiquitin-protein ligase UHRF1 (Homo sapiens) (UniProt Q96T88)
# Test: blockers of UHRF1 binding to methyl-oligo – biochemical, TR-FRET, human UHRF1, single concentration, counter-screen for MBD2 inhibitor project, primary screen (AID 687016);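 further: UHRF1 SRA domain binding a hemimethylated CpG hairpin DNA probe; 0% = median of test compound wells and 100% = reference inhibitor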
# Settings: UHRF1 binding to methylated oligo, at 4.4 µM, stronger effect = higher value
# Sequence of E3 ubiquitin-protein ligase UHRF1 (Homo sapiens) (Q96T88 whole entry, looked up, the tested form may be a part): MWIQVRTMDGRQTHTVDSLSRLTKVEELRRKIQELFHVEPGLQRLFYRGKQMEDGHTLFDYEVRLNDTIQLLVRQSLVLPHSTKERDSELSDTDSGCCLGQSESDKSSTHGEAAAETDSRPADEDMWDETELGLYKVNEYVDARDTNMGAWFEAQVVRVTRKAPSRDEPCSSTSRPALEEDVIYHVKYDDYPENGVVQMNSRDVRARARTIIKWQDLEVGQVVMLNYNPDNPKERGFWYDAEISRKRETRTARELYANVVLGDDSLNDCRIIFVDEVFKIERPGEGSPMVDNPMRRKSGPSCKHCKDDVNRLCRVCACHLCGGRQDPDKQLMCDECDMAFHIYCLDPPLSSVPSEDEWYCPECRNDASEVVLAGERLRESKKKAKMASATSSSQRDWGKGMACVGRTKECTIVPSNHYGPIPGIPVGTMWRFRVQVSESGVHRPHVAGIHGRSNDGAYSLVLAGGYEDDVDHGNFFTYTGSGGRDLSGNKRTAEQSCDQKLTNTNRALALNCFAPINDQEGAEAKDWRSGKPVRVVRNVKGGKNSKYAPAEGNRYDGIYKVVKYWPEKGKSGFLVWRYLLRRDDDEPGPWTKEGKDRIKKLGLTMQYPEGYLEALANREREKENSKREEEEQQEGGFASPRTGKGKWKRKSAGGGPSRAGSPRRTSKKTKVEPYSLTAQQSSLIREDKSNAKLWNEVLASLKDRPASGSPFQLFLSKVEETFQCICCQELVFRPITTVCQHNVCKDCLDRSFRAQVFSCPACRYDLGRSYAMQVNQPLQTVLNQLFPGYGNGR
row,SMILES,inhibition
1,C[C@H]1CN([C@@H](C)CO)S(=O)(=O)c2ccc(-c3cccc(F)c3)cc2O[C@@H]1CN(C)C,0.38% (inactive)
2,C=CCc1cccc2cc(C(=O)N3CCN(C(=O)OCC)CC3)c(=O)oc12,-2.84% (inactive)
3,CCN(CC(=O)Nc1ccc(NC(C)=O)cc1)C(=O)C1CC(=O)N(c2ccc3c(c2)OCCO3)C1 (stereo unspecified),1.89% (inactive)
4,CC1CCN(C(=O)c2ncn3c2C(=O)N[C@@H](C)C3)CC1,22.7% (active)
5,COc1ccc(Cn2c(=O)cc(C)[nH]c2=S)cc1,48.1% (active)
6,CCC(O)C1CCN(Cc2cn(-c3ccc(OC)cc3)nc2-c2cccc(F)c2)CC1 (stereo unspecified),0.5% (inactive)
7,O=C(NCCCc1ccccc1)C(=O)c1c[nH]c2ccccc12,-1.59% (inactive)
8,COC(=O)[C@H](C(C)C)N(CCCc1cn(Cc2ccccc2)nn1)S(=O)(=O)c1ccc(F)cc1Br,7.41% (inactive)
9,CC(=O)c1cccc(-c2ccc(CN3C(CC(C)C)C(=O)N(Cc4cn(CC5CCCCC5)nn4)CCS3(=O)=O)cc2)c1 (stereo unspecified),21% (active)
10,Cc1c(C(C)c2ccccc2O)[nH]c2ccccc12 (stereo unspecified),-2.42% (inactive)
11,COc1ccc(CN2C(=O)N3Cc4cc(OC)ccc4C3CS2(=O)=O)cc1 (stereo unspecified),-0.8% (inactive)
12,CC(C)(COC(=O)Nc1ccccc1)COC(=O)Nc1ccccc1,-1.28% (inactive)
13,CCCCN(C)Cc1c(C)[nH]c2ccc(Cl)cc2c1=O,27% (active)
14,COP(=O)(O)CNC(=O)OCc1ccccc1,-1.09% (inactive)
15,Cc1cc(C(=O)NNC(=O)c2cccc(S(=O)(=O)N3CCOCC3)c2)c2ccccc2n1,-0.61% (inactive)
16,COC(=O)c1ccc2nc(C3CCCCC3)c(Cc3cccc(F)c3)n2c1,27.9% (active)
17,c1csc(-c2nnc(SCc3nc4ccccc4[nH]3)o2)c1,-2.92% (inactive)
18,CCOC(=O)[C@]12CCCC=C1N(Cc1ccc(OC)cc1)C(=O)[C@@H]2CC(=O)N1CCOCC1,-0.91% (inactive)
19,CCN(CC)CCNC(=O)Cn1cnc2sc(C)c(S(=O)(=O)N3CCOCC3)c2c1=O,6.01% (inactive)
20,Cc1nn(-c2ccccc2)c(-n2cccc2)c1C(=O)O,1.78% (inactive)
21,COc1ccccc1N(CC(=O)N/N=C(\C)c1ccccc1O)S(=O)(=O)c1ccc(C)cc1,-1.56% (inactive)

row,SMILES,inhibition
1,COC(=O)c1cccc(Cn2ccc3ccc(-c4ccc5ccn(C(=O)c6ccccc6C)c5c4)cc32)c1,-1.17% (inactive)
2,C=CCN1C(=O)[C@@H](CC(=O)N2CCN(C(=O)c3ccco3)CC2)[C@]2(C(=O)OC)CCCCC=C12,1.46% (inactive)
3,C[C@@H]1CN([C@@H](C)CO)C(=O)c2cccc(NC(=O)Nc3cccc4ccccc34)c2O[C@H]1CN(C)S(=O)(=O)c1ccccc1F,-3.8% (inactive)
4,Cc1c(NC(=O)c2c([N+](=O)[O-])cnn2C)c(=O)n(-c2ccccc2)n1C,-1.94% (inactive)
5,CN(C(=O)COC(=O)c1cc(-c2ccco2)nc2ccccc12)C1CCS(=O)(=O)C1 (stereo unspecified),52.1% (active)
6,C=CCN1C(=O)[C@H](CC(=O)N2CCN(C(=O)OCC)CC2)[C@@]2(C(=O)OCC)CCCC=C12,-2.61% (inactive)
7,CCN(CC)CCCNC(=O)Cn1cnc2sc(C)c(S(=O)(=O)N3CCN(c4ncccn4)CC3)c2c1=O,31.2% (active)
8,C[C@@H]1CN([C@@H](C)CO)S(=O)(=O)c2ccc(C#Cc3cccc(F)c3)cc2O[C@H]1CN(C)S(=O)(=O)c1cn(C)cn1,21.5% (active)
9,CCCCN1CCN(C(=O)c2ccc3c(c2)NC(=O)C(C)(C)O3)CC1,0.61% (inactive)
10,COc1ccc(CCNC(=O)CCn2c(=O)c3ccccc3n(CC(=O)NCC3CCCO3)c2=O)cc1OC (stereo unspecified),2.05% (inactive)
11,FC(F)(F)c1ccccc1Cc1c(-c2ccccc2)nc2c3ccccc3ccn12,14.2% (inactive)
12,Brc1ccc2nc(-c3ccccc3)c(Cc3ccccc3)n2c1,11% (inactive)
13,COc1ccc(Cl)cc1NC(=O)COC(=O)c1ccc(Br)o1,0.18% (inactive)
14,O=C(C1CCN(S(=O)(=O)c2ccccc2)CC1)N1CCN(C2CCCCC2)CC1,-0.54% (inactive)
15,O=C(Nc1cccc(F)c1)c1cc(-c2ccco2)nc2ccccc12,23% (active)
16,Cc1ccc(OCCC(=O)OCC(=O)N2c3ccccc3NC(=O)C2(C)C)cc1,24.6% (active)
17,Cc1cc(C)cc(OCC(=O)Nc2cc(NC(=O)COc3cc(C)cc(C)c3)cc(C(=O)O)c2)c1,-0.86% (inactive)
18,Cn1nccc1/C=N\NC(=O)c1ccc(Cl)cc1,4.97% (inactive)
19,COc1ccc(Cc2n[nH]c(=S)n2NC(=O)Nc2ccc(C)cc2)cc1,-1.17% (inactive)
20,Cc1cccc(C(=O)Nc2c(-c3ccc(F)cc3)nc3ncccn23)c1,-2.59% (inactive)

# Source: PubChem BioAssay AID687016 (The Scripps Research Institute Molecular Screening Center, 2013)
